Source: PMC10812921, “Transcriptional Coactivator BOB1 (OBF1, OCA-B) Modulates the Specificity of DNA Recognition by the POU-Domain Factors OCT1 and OCT2 in a Monomeric Configuration”

Columns and labels:
POU1 (OCT1 POU domain) = POU1 (OCT1 POU domain) (human, UniProt P14859 260-458); experiment: EMSA-SELEX-seq; no BOB1; 20 mM Tris-HCl pH 7.6, 140 mM NaCl, 10% glycerol, 0.5 mM EDTA, 0.05% Triton X-100, 0.1 mg/mL BSA, 0.1 mg/mL poly(dI-dC), 5 mM DTT, room temperature, 20 min; high values mean tight binding; settings: protein: recombinant; dsDNA, one strand shown
Method in brief: (§1)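 Binding preference is the percentage of sequenced 8-mers matching a motif pattern. Tagged POU-domain proteins expressed in E. coli BL21 were purified under denaturing conditions and renatured. For binding, 30 ng protein met 300 ng of a PCR-amplified double-stranded random 35-nt library, with or without 28 ng coactivator protein, in 20 μL Tris–HCl pH 7.6 binding buffer for 20 min at RT. Complex bands were cut from native 6% PAGE, eluted and PCR-amplified over four rounds, then Illumina-sequenced.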

POU2 (OCT2 POU domain) = biological target: T1, POU2 (OCT2 POU domain) (human, UniProt P09086 175-386); experiment: as above; settings: protein: recombinant; dsDNA, one strand shown
T1 sequence: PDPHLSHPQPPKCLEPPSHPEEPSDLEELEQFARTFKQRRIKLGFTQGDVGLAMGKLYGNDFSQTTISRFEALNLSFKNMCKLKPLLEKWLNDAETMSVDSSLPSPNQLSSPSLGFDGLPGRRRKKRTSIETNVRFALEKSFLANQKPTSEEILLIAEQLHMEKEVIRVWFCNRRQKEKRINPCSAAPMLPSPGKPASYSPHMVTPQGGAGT
Method in brief: as §1

[1] = biological target: POU1 (OCT1 POU domain);BOB1 (OBF1, OCA-B) (human;human, UniProt P14859;Q16633 260-458;1-256, |); experiment: EMSA-SELEX-seq; with BOB1 (ternary complex band); 20 mM Tris-HCl pH 7.6, 140 mM NaCl, 10% glycerol, 0.5 mM EDTA, 0.05% Triton X-100, 0.1 mg/mL BSA, 0.1 mg/mL poly(dI-dC), 5 mM DTT, room temperature, 20 min; high values mean tight binding; settings: protein: recombinant;recombinant; copies: 1;1; dsDNA, one strand shown
Method in brief: as §1

[2] = biological target: T2, POU2 (OCT2 POU domain);BOB1 (OBF1, OCA-B) (human;human, UniProt P09086;Q16633 175-386;1-256, |); experiment: as above; settings: protein: recombinant;recombinant; copies: 1;1; dsDNA, one strand shown
T2 sequence 1: T1 sequence
T2 sequence 2: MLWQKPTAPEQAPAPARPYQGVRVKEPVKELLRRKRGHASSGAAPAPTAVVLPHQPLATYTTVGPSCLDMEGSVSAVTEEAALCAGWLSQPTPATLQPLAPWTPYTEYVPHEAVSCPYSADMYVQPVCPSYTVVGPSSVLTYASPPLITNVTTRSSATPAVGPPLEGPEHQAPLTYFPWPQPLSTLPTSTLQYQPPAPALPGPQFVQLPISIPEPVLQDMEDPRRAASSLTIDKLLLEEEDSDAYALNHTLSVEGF
Method in brief: as §1

Chain of POU1 (OCT1 POU domain) (P14859 260-458): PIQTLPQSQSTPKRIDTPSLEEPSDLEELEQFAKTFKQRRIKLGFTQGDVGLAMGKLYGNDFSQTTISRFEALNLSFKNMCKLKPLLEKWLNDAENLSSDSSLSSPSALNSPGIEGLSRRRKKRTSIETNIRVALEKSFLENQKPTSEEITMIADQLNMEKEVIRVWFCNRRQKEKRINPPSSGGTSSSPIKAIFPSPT

Sequence | binding signal (POU1 (OCT1 POU domain)) | binding signal (POU2 (OCT2 POU domain)) | binding signal [1] | binding signal [2]
ACCAAAAT | 0.0446 % of ANNNNAAN 8-mers | 0.0397 % of ANNNNAAN 8-mers | 0.055 % of ANNNNAAN 8-mers | 0.0537 % of ANNNNAAN 8-mers
ACGGTAAT | 0.0984 % of ANNNNAAN 8-mers | 0.143 % of ANNNNAAN 8-mers | 0.0741 % of ANNNNAAN 8-mers | 0.109 % of ANNNNAAN 8-mers
ACCCGAAA | 0.0172 % of ANNNNAAN 8-mers | 0.019 % of ANNNNAAN 8-mers | 0.0168 % of ANNNNAAN 8-mers | 0.014 % of ANNNNAAN 8-mers
AAGTAAAC | 0.0477 % of ANNNNAAN 8-mers | 0.0489 % of ANNNNAAN 8-mers | 0.0535 % of ANNNNAAN 8-mers | 0.0487 % of ANNNNAAN 8-mers
ACATTAAT | 0.165 % of ANNNNAAN 8-mers | 0.215 % of ANNNNAAN 8-mers | 0.0777 % of ANNNNAAN 8-mers | 0.102 % of ANNNNAAN 8-mers
ACTGCAAG | 0.0133 % of ANNNNAAN 8-mers | 0.0144 % of ANNNNAAN 8-mers | 0.016 % of ANNNNAAN 8-mers | 0.0107 % of ANNNNAAN 8-mers
AAGGGAAC | 0.0389 % of ANNNNAAN 8-mers | 0.0506 % of ANNNNAAN 8-mers | 0.0363 % of ANNNNAAN 8-mers | 0.0305 % of ANNNNAAN 8-mers
AGGGCAAC | 0.0214 % of ANNNNAAN 8-mers | 0.0219 % of ANNNNAAN 8-mers | 0.0172 % of ANNNNAAN 8-mers | 0.0173 % of ANNNNAAN 8-mers
ATCCGAAA | 0.0305 % of ANNNNAAN 8-mers | 0.0374 % of ANNNNAAN 8-mers | 0.0308 % of ANNNNAAN 8-mers | 0.0338 % of ANNNNAAN 8-mers
ACGCTAAC | 0.0118 % of ANNNNAAN 8-mers | 0.0121 % of ANNNNAAN 8-mers | 0.0133 % of ANNNNAAN 8-mers | 0.0157 % of ANNNNAAN 8-mers
AGACGAAA | 0.0309 % of ANNNNAAN 8-mers | 0.0472 % of ANNNNAAN 8-mers | 0.0343 % of ANNNNAAN 8-mers | 0.0264 % of ANNNNAAN 8-mers
AATCAAAG | 0.0854 % of ANNNNAAN 8-mers | 0.0857 % of ANNNNAAN 8-mers | 0.122 % of ANNNNAAN 8-mers | 0.0916 % of ANNNNAAN 8-mers
AGATCAAG | 0.0305 % of ANNNNAAN 8-mers | 0.0397 % of ANNNNAAN 8-mers | 0.0273 % of ANNNNAAN 8-mers | 0.0272 % of ANNNNAAN 8-mers
ATCATAAA | 0.0736 % of ANNNNAAN 8-mers | 0.0944 % of ANNNNAAN 8-mers | 0.0425 % of ANNNNAAN 8-mers | 0.0586 % of ANNNNAAN 8-mers
AAGTGAAG | 0.0381 % of ANNNNAAN 8-mers | 0.0409 % of ANNNNAAN 8-mers | 0.0386 % of ANNNNAAN 8-mers | 0.0454 % of ANNNNAAN 8-mers
AGTTAAAG | 0.0545 % of ANNNNAAN 8-mers | 0.0564 % of ANNNNAAN 8-mers | 0.064 % of ANNNNAAN 8-mers | 0.0528 % of ANNNNAAN 8-mers
ATGCGAAG | 0.0538 % of ANNNNAAN 8-mers | 0.0604 % of ANNNNAAN 8-mers | 0.0523 % of ANNNNAAN 8-mers | 0.057 % of ANNNNAAN 8-mers
AAGACAAA | 0.0538 % of ANNNNAAN 8-mers | 0.0472 % of ANNNNAAN 8-mers | 0.0706 % of ANNNNAAN 8-mers | 0.0438 % of ANNNNAAN 8-mers
ATTTAAAG | 0.183 % of ANNNNAAN 8-mers | 0.185 % of ANNNNAAN 8-mers | 0.152 % of ANNNNAAN 8-mers | 0.0759 % of ANNNNAAN 8-mers
AACAGAAG | 0.0244 % of ANNNNAAN 8-mers | 0.0339 % of ANNNNAAN 8-mers | 0.0273 % of ANNNNAAN 8-mers | 0.0297 % of ANNNNAAN 8-mers
ATAAGAAT | 0.114 % of ANNNNAAN 8-mers | 0.143 % of ANNNNAAN 8-mers | 0.0886 % of ANNNNAAN 8-mers | 0.0892 % of ANNNNAAN 8-mers
AACCTAAA | 0.0206 % of ANNNNAAN 8-mers | 0.0391 % of ANNNNAAN 8-mers | 0.0242 % of ANNNNAAN 8-mers | 0.0264 % of ANNNNAAN 8-mers
AAATAAAA | 0.177 % of ANNNNAAN 8-mers | 0.177 % of ANNNNAAN 8-mers | 0.199 % of ANNNNAAN 8-mers | 0.171 % of ANNNNAAN 8-mers
AACAAAAC | 0.0587 % of ANNNNAAN 8-mers | 0.0409 % of ANNNNAAN 8-mers | 0.0987 % of ANNNNAAN 8-mers | 0.0636 % of ANNNNAAN 8-mers
ACGGGAAA | 0.0492 % of ANNNNAAN 8-mers | 0.0564 % of ANNNNAAN 8-mers | 0.0496 % of ANNNNAAN 8-mers | 0.0586 % of ANNNNAAN 8-mers
AGTTAAAA | 0.0778 % of ANNNNAAN 8-mers | 0.0915 % of ANNNNAAN 8-mers | 0.0831 % of ANNNNAAN 8-mers | 0.0537 % of ANNNNAAN 8-mers
ACTGCAAT | 0.0301 % of ANNNNAAN 8-mers | 0.0213 % of ANNNNAAN 8-mers | 0.0367 % of ANNNNAAN 8-mers | 0.0248 % of ANNNNAAN 8-mers
ATTTCAAG | 0.0542 % of ANNNNAAN 8-mers | 0.0495 % of ANNNNAAN 8-mers | 0.055 % of ANNNNAAN 8-mers | 0.0561 % of ANNNNAAN 8-mers
ACCGGAAA | 0.0271 % of ANNNNAAN 8-mers | 0.0236 % of ANNNNAAN 8-mers | 0.0265 % of ANNNNAAN 8-mers | 0.0281 % of ANNNNAAN 8-mers
ATTGCAAA | 0.202 % of ANNNNAAN 8-mers | 0.167 % of ANNNNAAN 8-mers | 0.322 % of ANNNNAAN 8-mers | 0.324 % of ANNNNAAN 8-mers
